Source: paper PMC12820563, “FoxP3 forms a head-to-head dimer in vivo and stabilizes its multimerization on adjacent microsatellites”
Whole data set: some 16,000 sequences, median “rpm ratio (pull-down/input)” near 0.5, cut for the highest 2% near 5.5. For the sample, the highest values were picked, then their nearest neighbours and some sequences at random.

target: T1, MBP-FoxP3dN (Mus musculus, UniProt Q99JB6 188-423); assay: PD-seq (MBP pull-down with sequencing); 20 mM Tris-HCl pH 7.5, 100 mM NaCl, 1.5 mM MgCl2, 0.4 uM protein, 0.1 uM dsDNA library, 30 min, room temperature, amylose pull-down; high values mean tight binding; details: protein: recombinant; tags: His6-MBP; chain copies: 2; dsDNA, one strand shown
T1 sequence: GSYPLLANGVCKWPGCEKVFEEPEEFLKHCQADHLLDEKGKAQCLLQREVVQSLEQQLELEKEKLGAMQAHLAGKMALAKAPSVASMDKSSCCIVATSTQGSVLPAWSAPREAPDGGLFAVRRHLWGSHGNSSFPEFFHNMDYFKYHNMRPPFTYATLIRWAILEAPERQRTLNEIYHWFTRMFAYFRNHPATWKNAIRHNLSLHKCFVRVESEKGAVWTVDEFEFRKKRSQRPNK
How it was run: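 His6-MBP-tagged mouse FoxP3 or FoxP1 fragment lacking the N-terminus, expressed in E. coli, was mixed at 0.4 µM with 0.1 µM Klenow-filled double-stranded degenerate DNA library. Incubation was 30 min at room temperature in Tris pH 7.5 buffer with NaCl and MgCl2. Complexes were caught on amylose resin and washed three times; DNA was released with proteinase K, PCR-barcoded and Illumina-sequenced. Binding is reads-per-million enrichment, pull-down over input, with replicates pooled.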

Q: For “GATGATTGTTCTCCCAGCTGATGAATTGTGGCGTTCGAGTAAACAAATTTTCCTAATCTTTCTGTTCAAGCGCCATCTAC”, which binding signal is on record?
A: 2.54 RPM ratio (pull-down/input)

Q: “GATGATTGTTCTCCCAGCTGATGAATTACTTACATCGAGTAAACAAATTTTCCTAATCTTTCTGTTCAAGCGCCATCTAC” was tested. Which binding signal did it give?
A: 0.574 RPM ratio (pull-down/input)

Q: How did the binding signal turn out when “GATGATTGTTCTCCCAGCTGATGAATTCTGTAGGTCGAGTAAACAAATTTTCCTAATCTTTCTGTTCAAGCGCCATCTAC” was run?
A: 0.948 RPM ratio (pull-down/input)

Q: Which binding signal does the source give for “GATGATTGTTCTCCCAGCTGATGAATTGTTGTTTTCGAGTAAACAAATTTTCCTAATCTTTCTGTTCAAGCGCCATCTAC” here?
A: 7.89 RPM ratio (pull-down/input)

Q: Which binding signal does the source give for “GATGATTGTTCTCCCAGCTGATGAATTACGCAGCTCGAGTAAACAAATTTTCCTAATCTTTCTGTTCAAGCGCCATCTAC” here?
A: 1.78 RPM ratio (pull-down/input)

Q: Which binding signal does the source give for “GATGATTGTTCTCCCAGCTGATGAATTATCGGTCTCGAGTAAACAAATTTTCCTAATCTTTCTGTTCAAGCGCCATCTAC” here?
A: 0.382 RPM ratio (pull-down/input)

Q: With “GATGATTGTTCTCCCAGCTGATGAATTGATAGATTCGAGTAAACAAATTTTCCTAATCTTTCTGTTCAAGCGCCATCTAC” as the sequence, how does the binding signal read?
A: 0.495 RPM ratio (pull-down/input)

Q: With “GATGATTGTTCTCCCAGCTGATGAATTTAGCATCTCGAGTAAACAAATTTTCCTAATCTTTCTGTTCAAGCGCCATCTAC” as the sequence, how does the binding signal read?
A: 6.55 RPM ratio (pull-down/input)

Q: “GATGATTGTTCTCCCAGCTGATGAATTTTTTGTTTCGAGTAAACAAATTTTCCTAATCTTTCTGTTCAAGCGCCATCTAC” was tested. Which binding signal did it give?
A: 0.423 RPM ratio (pull-down/input)

Q: How did the binding signal turn out when “GATGATTGTTCTCCCAGCTGATGAATTGTTAGATTCGAGTAAACAAATTTTCCTAATCTTTCTGTTCAAGCGCCATCTAC” was run?
A: 0.635 RPM ratio (pull-down/input)

Q: With “GATGATTGTTCTCCCAGCTGATGAATTGAATGTGTCGAGTAAACAAATTTTCCTAATCTTTCTGTTCAAGCGCCATCTAC” as the sequence, how does the binding signal read?
A: 1.26 RPM ratio (pull-down/input)

Q: How did the binding signal turn out when “GATGATTGTTCTCCCAGCTGATGAATTTATCGCCTCGAGTAAACAAATTTTCCTAATCTTTCTGTTCAAGCGCCATCTAC” was run?
A: 1.07 RPM ratio (pull-down/input)

Q: With “GATGATTGTTCTCCCAGCTGATGAATTGTGTTCATCGAGTAAACAAATTTTCCTAATCTTTCTGTTCAAGCGCCATCTAC” as the sequence, how does the binding signal read?
A: 1.77 RPM ratio (pull-down/input)

Q: With “GATGATTGTTCTCCCAGCTGATGAATTCTAGACCTCGAGTAAACAAATTTTCCTAATCTTTCTGTTCAAGCGCCATCTAC” as the sequence, how does the binding signal read?
A: 0.236 RPM ratio (pull-down/input)

Q: For “GATGATTGTTCTCCCAGCTGATGAATTCAGACATTCGAGTAAACAAATTTTCCTAATCTTTCTGTTCAAGCGCCATCTAC”, which binding signal is on record?
A: 0.869 RPM ratio (pull-down/input)

Q: “GATGATTGTTCTCCCAGCTGATGAATTTCTGTTGTCGAGTAAACAAATTTTCCTAATCTTTCTGTTCAAGCGCCATCTAC” was tested. Which binding signal did it give?
A: 1.28 RPM ratio (pull-down/input)

Q: For “GATGATTGTTCTCCCAGCTGATGAATTGTTGTTATCGAGTAAACAAATTTTCCTAATCTTTCTGTTCAAGCGCCATCTAC”, which binding signal is on record?
A: 6.7 RPM ratio (pull-down/input)

Q: With “GATGATTGTTCTCCCAGCTGATGAATTGTGATTGTCGAGTAAACAAATTTTCCTAATCTTTCTGTTCAAGCGCCATCTAC” as the sequence, how does the binding signal read?
A: 4.91 RPM ratio (pull-down/input)

Q: For “GATGATTGTTCTCCCAGCTGATGAATTTCAACTGTCGAGTAAACAAATTTTCCTAATCTTTCTGTTCAAGCGCCATCTAC”, which binding signal is on record?
A: 0.377 RPM ratio (pull-down/input)

Q: For “GATGATTGTTCTCCCAGCTGATGAATTTGTTGCTTCGAGTAAACAAATTTTCCTAATCTTTCTGTTCAAGCGCCATCTAC”, which binding signal is on record?
A: 6.86 RPM ratio (pull-down/input)

Q: With “GATGATTGTTCTCCCAGCTGATGAATTCTGTGCCTCGAGTAAACAAATTTTCCTAATCTTTCTGTTCAAGCGCCATCTAC” as the sequence, how does the binding signal read?
A: 1.19 RPM ratio (pull-down/input)

Q: With “GATGATTGTTCTCCCAGCTGATGAATTCCCGTCTTCGAGTAAACAAATTTTCCTAATCTTTCTGTTCAAGCGCCATCTAC” as the sequence, how does the binding signal read?
A: 0.33 RPM ratio (pull-down/input)

Q: With “GATGATTGTTCTCCCAGCTGATGAATTATGCCTATCGAGTAAACAAATTTTCCTAATCTTTCTGTTCAAGCGCCATCTAC” as the sequence, how does the binding signal read?
A: 2.91 RPM ratio (pull-down/input)

Q: Which binding signal does the source give for “GATGATTGTTCTCCCAGCTGATGAATTGCAGCAATCGAGTAAACAAATTTTCCTAATCTTTCTGTTCAAGCGCCATCTAC” here?
A: 2.72 RPM ratio (pull-down/input)

Q: With “GATGATTGTTCTCCCAGCTGATGAATTGTATGATTCGAGTAAACAAATTTTCCTAATCTTTCTGTTCAAGCGCCATCTAC” as the sequence, how does the binding signal read?
A: 2.94 RPM ratio (pull-down/input)

Q: Which binding signal does the source give for “GATGATTGTTCTCCCAGCTGATGAATTTGGGTGTTCGAGTAAACAAATTTTCCTAATCTTTCTGTTCAAGCGCCATCTAC” here?
A: 1.11 RPM ratio (pull-down/input)

Q: How did the binding signal turn out when “GATGATTGTTCTCCCAGCTGATGAATTCAGCATTTCGAGTAAACAAATTTTCCTAATCTTTCTGTTCAAGCGCCATCTAC” was run?
A: 5.86 RPM ratio (pull-down/input)

Q: How did the binding signal turn out when “GATGATTGTTCTCCCAGCTGATGAATTATGTATTTCGAGTAAACAAATTTTCCTAATCTTTCTGTTCAAGCGCCATCTAC” was run?
A: 4.76 RPM ratio (pull-down/input)

Q: With “GATGATTGTTCTCCCAGCTGATGAATTTTTGTTGTCGAGTAAACAAATTTTCCTAATCTTTCTGTTCAAGCGCCATCTAC” as the sequence, how does the binding signal read?
A: 3.24 RPM ratio (pull-down/input)

Q: Which binding signal does the source give for “GATGATTGTTCTCCCAGCTGATGAATTGCTTGTGTCGAGTAAACAAATTTTCCTAATCTTTCTGTTCAAGCGCCATCTAC” here?
A: 2.01 RPM ratio (pull-down/input)

Q: With “GATGATTGTTCTCCCAGCTGATGAATTAGTTGTCTCGAGTAAACAAATTTTCCTAATCTTTCTGTTCAAGCGCCATCTAC” as the sequence, how does the binding signal read?
A: 5.87 RPM ratio (pull-down/input)

Q: With “GATGATTGTTCTCCCAGCTGATGAATTGGGGGCATCGAGTAAACAAATTTTCCTAATCTTTCTGTTCAAGCGCCATCTAC” as the sequence, how does the binding signal read?
A: 0.87 RPM ratio (pull-down/input)
